Among the test systems are SK-MEL-2 melanoma; EKVX NSCLC; SN12C renal; UO-31 renal; TK-10 renal; ACHN renal; CAKI-1 renal; A498 renal; CCRF-CEM leukemia; MOLT-4 leukemia.
Common to all, as to assay: NCI-60 one-dose screen, 48 h (100 = growth as untreated, 0 = no growth, -100 = all killed)
Common to all, as to conditions: 10 µM unless noted

About 83,000 compounds went through this panel and 20% of them were active in at least one assay; those are over-represented in the sample as a whole.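 How to read the values: 0–100, growth inhibition (40 = 60% inhibited); 0, no net growth; -100 to 0, cell death (-40 = 40% of starting cells died; -100 = all dead).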 Unmarked numbers belong to inactive results. Activity calls are given as the source filed them. How the source made its calls: active means growth percent below 10; inactive means the rest.

Regarding `O=S(=O)(Nc1ccc(F)c(Cl)c1)c1ccc(-c2cnc(C3CC3)o2)cc1`, the growth in the assay on SK-MEL-2 melanoma was 38%; in the assay on EKVX NSCLC, 32.2%; with SN12C renal it was 49.9%; with UO-31 renal it was 41.8%; in the assay with TK-10 renal, 44%; in the assay with ACHN renal, 44.5%. The growth is 32.5% in the assay with CAKI-1 renal, -14.5% (active) with A498 renal, 19.6% in the assay with CCRF-CEM leukemia and 29.5% in the assay with MOLT-4 leukemia.
On to `CC/C=C\C[C@H](F)C/C=C1/C(=O)C=C[C@@H]1C/C=C\CCCC(=O)O`, for which the growth with SK-MEL-2 melanoma was 65.2%; in the assay on EKVX NSCLC, 75.1%; in the assay with SN12C renal, 44.3%; in the assay with UO-31 renal, 57.5%; in the assay with TK-10 renal it was 128%; with ACHN renal, 39.5%. The growth in the assay on CAKI-1 renal is 42.5%; with A498 renal it was 106%; in the assay on CCRF-CEM leukemia it was -7.62% (active); in the assay with MOLT-4 leukemia it was -4.45% (active).
`CS(=O)(=O)c1ccc(-c2cnc3ccc(-c4cccc(S(C)(=O)=O)c4)nn23)cc1`: the growth was 48.3% with SK-MEL-2 melanoma; 67.5% with EKVX NSCLC; 46.8% with SN12C renal; 24.2% in the assay with UO-31 renal; 40% in the assay on TK-10 renal; 22.4% in the assay on ACHN renal. The growth with CAKI-1 renal is 23.2%; in the assay with A498 renal, -15.6% (active); with CCRF-CEM leukemia, 18.4%; in the assay on MOLT-4 leukemia, 0.943% (active).
On to `Oc1ccc2c(=S)cc(-c3ccc(Br)cc3)oc2c1O`, for which the growth is 63.8% in the assay on SK-MEL-2 melanoma; 87.9% in the assay with EKVX NSCLC; -4.08% (active) in the assay with SN12C renal; 17.4% in the assay with UO-31 renal; 103% with TK-10 renal; 13.9% in the assay with ACHN renal. The growth with CAKI-1 renal is 65.8%; with A498 renal, 53.9%; in the assay on CCRF-CEM leukemia it was 5.37% (active); with MOLT-4 leukemia it was 7.88% (active).
As to `CC/C=C\C[C@H](O)C/C=C1/C(=O)C=C[C@@H]1C/C=C\CCCC(N)=O`, the growth is 13.9% in the assay with SK-MEL-2 melanoma; 23.6% in the assay with EKVX NSCLC; -4.37% (active) in the assay on SN12C renal; -70.8% (active) in the assay on UO-31 renal; -13% (active) with TK-10 renal; -82.2% (active) with ACHN renal. In addition, the growth was 11.3% in the assay on CAKI-1 renal, 54.6% in the assay with A498 renal, -4.33% (active) in the assay on CCRF-CEM leukemia and -13% (active) in the assay with MOLT-4 leukemia.
For `CN1CCN(c2ccc3nc(-c4ccc5nc(-c6ccc(OCCC(C)(C)C)cc6)[nH]c5c4)[nH]c3c2)CC1`, the growth with SK-MEL-2 melanoma was 5.57% (active); in the assay on EKVX NSCLC, 52.8%; with SN12C renal it was 75.4%; in the assay with UO-31 renal, 85.3%; in the assay with TK-10 renal, 89.9%; in the assay with ACHN renal, 64.4%. Moreover, the growth in the assay with CAKI-1 renal is 65.4%; in the assay on A498 renal, 88.6%; in the assay on CCRF-CEM leukemia, -50% (active); in the assay on MOLT-4 leukemia, -41.2% (active).
As to `CS(=O)(=O)c1c(Nc2ccccc2)n[nH]c1N`, the growth in the assay on SK-MEL-2 melanoma is 113%; in the assay on EKVX NSCLC, 116%; in the assay on SN12C renal, 95%; in the assay on UO-31 renal, 96.4%; in the assay on TK-10 renal, 90.2%; with ACHN renal, 102%. For the same molecule, the growth in the assay with CAKI-1 renal is 105%; in the assay on A498 renal, 115%; with CCRF-CEM leukemia it was 91.1%; in the assay on MOLT-4 leukemia it was 98.6%.
For the molecule `O=C1/C(=C/c2ccc(Cl)c(Cl)c2)CN(C(=O)CCN2CCC(=NO)CC2)C/C1=C\c1ccc(Cl)c(Cl)c1`, the growth in the assay on SK-MEL-2 melanoma was -86.9% (active); in the assay on EKVX NSCLC it was -85.1% (active); with SN12C renal it was -97.3% (active); in the assay on UO-31 renal it was -95.7% (active); with TK-10 renal, -88.9% (active); in the assay with ACHN renal, -98.4% (active). The growth in the assay with CAKI-1 renal was -92.1% (active); in the assay on A498 renal it was -92% (active); with CCRF-CEM leukemia, -28.2% (active); with MOLT-4 leukemia, -21.7% (active).
Consider `N#Cc1c2c(nc3n[nH]c(N)c13)CCCC2`, for which the growth with SK-MEL-2 melanoma was 109%; in the assay with EKVX NSCLC, 58.3%; in the assay on SN12C renal, 105%; in the assay with UO-31 renal, 71.7%; in the assay on TK-10 renal it was 128%; in the assay on ACHN renal, 101%. In addition, the growth in the assay with CAKI-1 renal was 95.5%; with A498 renal it was 121%; in the assay on CCRF-CEM leukemia it was 8.03% (active); in the assay on MOLT-4 leukemia, 90.7%.
`CCOC(=O)c1c2c(n3ccc(NC(=O)CCN4CCOCC4)cc13)C(=O)c1ncccc1C2=O`: the growth was 30.9% in the assay on SK-MEL-2 melanoma; 60.4% with EKVX NSCLC; 24.2% in the assay on SN12C renal; 36% in the assay on UO-31 renal; 47% in the assay on TK-10 renal; 16.5% with ACHN renal. In addition, the growth is 21.5% in the assay on CAKI-1 renal, 56.2% in the assay with A498 renal, 19.3% with CCRF-CEM leukemia and 18.6% with MOLT-4 leukemia.
For the molecule `CCOC(=O)c1cnc2ccc(Br)cc2c1Nc1cccc(S(=O)(=O)NC)c1`, the growth in the assay with SK-MEL-2 melanoma was 111%; in the assay with EKVX NSCLC, 96.2%; with SN12C renal, 103%; in the assay with UO-31 renal it was 80.4%; in the assay with TK-10 renal it was 114%; in the assay on ACHN renal it was 98.3%. For the same molecule, the growth was 87.4% in the assay with CAKI-1 renal, 77.7% in the assay on A498 renal, 105% with CCRF-CEM leukemia and 115% in the assay on MOLT-4 leukemia.
For the molecule `COc1ccc(C2c3ccc4ccccc4c3Oc3ncnc(N)c32)cc1` (stereo not given), the growth in the assay with SK-MEL-2 melanoma was 71.9%; in the assay with EKVX NSCLC, 45.9%; in the assay with SN12C renal, 96%; with UO-31 renal, 55.9%; in the assay on TK-10 renal, 113%; in the assay with ACHN renal, 81.3%. Also, the growth in the assay on CAKI-1 renal is 50%; in the assay with A498 renal, 75.2%; with CCRF-CEM leukemia, 89.2%; in the assay with MOLT-4 leukemia it was 83.4%.
Turning to `O=C1c2cc3c(cc2-c2c1c1cc(Cl)c(Cl)cc1c(=O)n2C[C@H](O)CO)OCO3`, the growth with SK-MEL-2 melanoma is -28.3% (active); in the assay on EKVX NSCLC, 14.2%; in the assay with SN12C renal it was -22.2% (active); in the assay with UO-31 renal, -61.3% (active); in the assay with TK-10 renal, -28% (active); with ACHN renal, -47.2% (active). The growth was -0.657% (active) in the assay with CAKI-1 renal, -73.3% (active) with A498 renal, -5.01% (active) in the assay with CCRF-CEM leukemia and -24.8% (active) in the assay on MOLT-4 leukemia.
For the molecule `CCCCCn1cnc2c(=S)nc[nH]c21`, the growth with SK-MEL-2 melanoma is 121%; in the assay with EKVX NSCLC, 108%; in the assay on SN12C renal, 117%; in the assay on UO-31 renal, 99.1%; with TK-10 renal it was 116%; with ACHN renal, 109%. The growth is 115% in the assay on CAKI-1 renal, 107% in the assay with A498 renal, 97.1% in the assay on CCRF-CEM leukemia and 104% in the assay on MOLT-4 leukemia.

These data come from PubChem BioAssay (NCI).
